Only some compounds are listed: those with a hit (about 4.1% of all), similar ones and a draw of the others.
DAX1 inh-1: DAX1 (NR0B1) inhibitors, primary screen, cell-based, HEK293, Gal4-DAX1, luciferase luminescence | HEK293 Gal4-DAX1 luciferase reporter | inhibition, % at 6.75 µM | AID 504766, 2011 | 340,000 compounds, 0.99% hits;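 active = inhibition above the mean over all tested compounds plus 3 SD, cut at about 4.2% in these data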;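 note: 0% = DAX1-transfected cells with DMSO and 100% = empty-vector control cells with DMSO; inhibition shows as a rise in luminescence from relieved DAX1 repression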
hcDAF12 agonist: H. contortus DAF-12 nuclear receptor activators, primary screen, cell-based, luminescence, HEK293, lit1-tk-luc reporter; HEK293 hcDAF-12 lit1-tk-luc reporter; 0% DMSO, 100% Δ7-dafachronic acid; activation, % at 6.8 µM; 370,000 compounds, 1.4% hits; AID 652067, 2013;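 active = activation above the mean of all tested compounds plus 3 SD, cut at about 5.5% in these data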;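 note: 100% = response to 3 µM Δ7-dafachronic acid high control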
DAX1 inh-2: DAX1 (NR0B1) inhibitors on StAR promoter, primary screen, cell-based, luminescence, SF-1 (NR5A1), full-length DAX-1; HEK293T StAR-luciferase reporter, SF-1/DAX-1 repression relief; inhibition, % at 6.8 µM; 370,000 compounds, 1.1% hits; AID 652010, 2013;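 active = inhibition above the mean over all tested compounds plus 3 SD, cut at about 3.6% in these data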;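 note: 0% = DAX-1 cells with DMSO and 100% = cells lacking DAX-1 with DMSO; higher inhibition means more luminescence from relief of DAX-1 repression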
hgDAF-12 ag: H. glycines DAF-12 receptor agonists, primary screen, cell-based, luminescence, HEK293, GAL4 fusion, UAS-luciferase; Nuclear hormone receptor DAF-12 (Heterodera glycines), GAL4 fusion; HEK293 GAL4-hgDAF12 UAS-luciferase reporter, agonist luminescence; normalized to butyrate control; activation, % at 6.8 µM; 370,000 compounds, 1.8% hits;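 active = activation above a cutoff set at the mean of all screened compounds plus 3 SD, cut at about 10% in these data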;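 note: 0% = DMSO wells and 100% = sodium butyrate wells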
ssDAF12 agonist: S. stercoralis DAF-12 nuclear receptor activators, primary screen, cell-based, luminescence, HEK293, GRIP1 co-expression, lit1-tk-luc. 370,000 compounds, 1% hits. AID 652126, 2013. HEK293 ssDAF-12/GRIP1 lit1-tk-luc reporter; % of 3 µM dafachronic acid response. activation, % at 6.8 µM;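 active = activation above the mean over all tested compounds plus 3 SD, cut at about 0.9% in these data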;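 note: 0% = DMSO-only wells and 100% = 3 µM delta7-dafachronic acid wells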
hgDAF12 conf: H. glycines DAF-12 receptor agonists, confirmation, cell-based, luminescence, HEK293, GAL4-LBD fusion. shares compounds with hgDAF-12 ag. HEK293 GAL4-hgDAF12 luciferase reporter, agonist mode; percent of butyrate response. activation, % at 6.8 µM. 3,300 compounds, 80% hits. AID 743050, 2013;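 active = mean activation over triplicate wells above the hit cutoff derived from the earlier primary screen, cut at about 11% in these data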;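 note: 0% = DMSO low control and 100% = 2 mM sodium butyrate high control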
LXR ag 2: LXR agonists, Gal4 luciferase reporter, confirmation, counter-screen for hgDAF-12 agonist project, cell-based, luminescence, HEK293, H. glycines campaign; 24 h; shares compounds with hgDAF-12 ag; activation, % at 6.8 µM; 3,300 tested, under 10 active; AID 743051, 2013;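 active = mean activation of the triplicate above a set limit carried over from the primary screen, none filed active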
Target sequence (P55055 whole entry, looked up, the tested form may be a part): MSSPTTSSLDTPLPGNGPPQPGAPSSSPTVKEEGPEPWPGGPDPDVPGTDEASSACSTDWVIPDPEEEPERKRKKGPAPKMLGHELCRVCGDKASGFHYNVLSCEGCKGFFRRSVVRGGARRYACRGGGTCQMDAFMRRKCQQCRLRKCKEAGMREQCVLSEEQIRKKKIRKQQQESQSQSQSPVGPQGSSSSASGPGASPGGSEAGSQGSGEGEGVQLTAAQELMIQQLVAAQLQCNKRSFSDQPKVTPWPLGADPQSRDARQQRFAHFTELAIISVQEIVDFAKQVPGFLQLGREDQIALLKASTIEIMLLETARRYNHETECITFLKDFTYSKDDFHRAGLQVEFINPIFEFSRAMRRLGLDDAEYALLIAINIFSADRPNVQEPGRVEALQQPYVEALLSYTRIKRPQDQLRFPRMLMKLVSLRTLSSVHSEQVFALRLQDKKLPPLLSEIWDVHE
Numbers without * were called inactive; nt = no result given.

SMILES	DAX1 inh-1	hcDAF12 agonist	DAX1 inh-2	hgDAF-12 ag	ssDAF12 agonist	hgDAF12 conf	LXR ag 2
Cc1ccc(C(=O)NCCCc2ccccc2)c(C)c1	6.8*	5	3	15*	0	16*	1
CCOC(=O)c1ccccc1NC1c2ccccc2C(=O)N1c1ccc(C)cn1 (stereo unspecified)	1	3	3	15*	0	6	0
COC(=O)CNC(c1ccccc1Cl)c1cc(Br)ccc1NS(=O)(=O)c1ccc(C)cc1 (stereo unspecified)	-2	0	0	-2	-1	nt	nt
Cn1c(=O)c2c([nH]c(=O)n2C)n(Cc2ccccc2)c1=O	nt	-1	-1	-1	-1	nt	nt
Cc1ccc(-c2nc(N)s[n+]2-c2ccccc2)cc1	1	0	0	3	0	nt	nt
O=C(Nc1cccc(Br)c1)OC1CC2CC1[C@H]1CCCCN1[C@H]2Cc1ccccc1 (stereo partly specified)	nt	2	0	-3	0	nt	nt
O=C(Cn1cccn1)c1ccccc1	-1	0	1	-1	-1	nt	nt
COc1ccccc1C(=O)Nc1ccccn1	1	4	1	14*	-1	13*	0
c1cc(-c2cc3cc(N4CCOCC4)ccc3o2)cs1	4.8*	5	3	15*	0	14*	1
O=C(OCCOc1ccccc1)c1n[nH]c2ccccc12	3	1	2	15*	-1	13*	1
O=C(CN(C(=O)CNS(=O)(=O)c1ccccc1)c1ccc2c(c1)OCCO2)NCc1ccco1	2	-1	0	15*	-1	1	0
CCc1ccc(NC2=NCC(c3ccccc3)S2)cc1 (stereo unspecified)	0	4	2	13*	-1	11*	0
O=C(NCc1ccccc1)c1cc(C2COCCN2C(=O)c2ccc3c(c2)CCO3)on1 (stereo unspecified)	nt	-1	0	-3	-1	nt	nt
COc1ccc2oc(=O)c(C(=O)Nc3cccc(C)c3)cc2c1	0	0	1	6	-1	nt	nt
O=C(Nc1ccc(OC(F)F)c(Cl)c1)c1ccccn1	5.2*	4	4.5*	14*	1.4*	17*	1
Cc1ccc(C(=O)Nc2nnc(-c3ccco3)o2)cc1	-2	5	3	14*	0	10	0
CC1CC1c1ccc(/C=C(\C#N)C(=O)Nc2ccc(Cl)cc2)o1 (stereo unspecified)	1	3	2	14*	0	14*	1
Cc1nc(Nc2ccccc2F)c2oc3ccccc3c2n1	0	1	0	5	-1	nt	nt
COC(=O)[C@]12C[C@H](CC(=O)NCCCCc3ccccc3)C(=O)N(Cc3ccccc3)C1=C[C@H](C(C)(C)C)O[C@@H]2C	nt	0	-1	1	-1	nt	nt
COc1ccccc1C(=O)NC1CCCCN(Cc2ccc(Cl)cc2)C1=O (stereo unspecified)	nt	-2	-1	-1	-1	nt	nt
Cc1c(/C=N\NC(=O)c2cccc(F)c2)cnn1C	4	4	1	15*	-1	4	0
COc1ccc(/C=N/Nc2ccc([N+](=O)[O-])cc2)cc1O	7.8*	3	2	17*	0	17*	1
O=C(Nc1ccc(F)c(Cl)c1)c1cc(C2CCCN(C(=O)C3CC3)C2)on1 (stereo unspecified)	nt	1	4.4*	15*	0	8	1
COc1cccc(OCC(O)CN2CCN(c3ccc(F)cc3)CC2)c1 (stereo unspecified)	-1	0	0	-3	-1	nt	nt
O=c1[nH]nc(Cc2ccc(Cl)cc2)c2ccccc12	-1	-2	0	0	-1	nt	nt
SMILES	DAX1 inh-1	hcDAF12 agonist	DAX1 inh-2	hgDAF-12 ag	ssDAF12 agonist	hgDAF12 conf	LXR ag 2
Cc1cc(C)c(C(O)c2ncc(-c3cccc(F)c3)[nH]2)c(C)c1 (stereo unspecified)	nt	-1	-1	-1	-1	nt	nt
Nc1ccc(S(N)(=O)=O)cc1	2	-2	-1	-1	-2	nt	nt
CN(C)c1ccc(C(C#N)c2ccccc2)nn1 (stereo unspecified)	0	6.1*	2	21*	2.1*	1	0
Cc1nc(Nc2ccc(S(N)(=O)=O)cc2)sc1-c1ccccc1	-1	-3	0	4	-1	nt	nt
C#CCN1C(=O)S/C(=C/c2cc(C)n(CC)c2C)C1=O	1	5	3	18*	0	20*	1
CCCCNC(=O)c1cc(-c2ccc(F)cc2)on1	4	2	0	34*	1	42*	1
CCCCNc1ncnc2c1cnn2-c1ccccc1	-1	3	0	20*	0	17*	1
O=C(NC1CCCCC1)c1cc(-c2ccccc2O)on1	3	1	2	13*	0	15*	1
C#CC1c2ccccc2CCN1CC=C (stereo unspecified)	nt	-2	-2	-2	-1	nt	nt
CCOc1ccc(OCc2cccc(C(=O)N/N=C/c3cccnc3)c2)cc1	-6	4	3.7*	15*	0	19*	1
NC(=O)c1ccc(NC(=O)COC(=O)CCC2CCCC2)cc1	2	0	-2	1	-1	nt	nt
COc1ccc2cc3cc(C(=O)NCCCN4CCc5ccccc5C4)sc3nc2c1	1	1	1	5	0	nt	nt
CCOc1ncccc1C(=O)Nc1ccc(Cl)cc1	-2	2	0	4	-1	nt	nt
O=C(/C=C/Nc1ccc(F)cc1)c1ccco1	3	4	3	7	-1	nt	nt
C/C(=N\NC(=O)c1ccccc1OCCOc1ccccc1)c1ccccc1F	-1	1	-4	1	0	nt	nt
CC(C)Cc1ccc(/C=C/C(=O)NC2CC2)cc1	0	4	3	13*	1	12*	0
C/C(CC(=O)NCc1ccc(Cl)cc1)=N\NC(=O)c1ccccc1F	2	1	2	14*	1.5*	0	0
